From PubChem BioAssay (NCATS)
Active and inactive are the calls of the source. No rule for the calls is given here.

The compounds below were run on HIV-1 nucleocapsid protein NCp7 (binding to TG oligonucleotide) (assay: HIV Nucleocapsid (AID 346;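 also: potency is for inhibitors that block NC binding and lower polarization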)). Settings: HIV-1 NC / fluorescein-TGTGTGTG probe, fluorescence polarization.
Summary of the method: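 Reagents dispensed (10 nM TG4xF, 100 nM HIV-1 NC), plates spun, compounds pin-transferred, then incubated 1 hr at room temperature before FP imaging. Buffer: Hepes pH 7.5, 250mM NaCl, 1uM ZnCl2, 100 uM TCEP, 5 mM 2-mercaptoethanol.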
Potency is read from the fitted curve at half-maximal effect.

Structure (SMILES) | Potency
COc1ccc(Oc2ncc3nc(C)c(=O)n(CCC#N)c3n2)cc1 | > 20 µM (inactive)
O=C(Nc1cccc(F)c1)N1CC2(CCN(C(=O)c3cnccn3)CC2)C1 | > 20 µM (inactive)
O=c1c(-c2cc(F)cc(F)c2)nc2cnc(N3CCNCC3)nc2n1Cc1cccs1 | > 20 µM (inactive)
COCCn1c(=O)c(-c2cccs2)nc2cnc(Oc3ccccc3)nc21 | > 20 µM (inactive)
Cc1noc(C)c1C(=O)N1CCC[C@@]2(CCN(C(=O)Nc3cccc(C#N)c3)C2)C1 | > 20 µM (inactive)
Cc1noc(C)c1-c1nccc(N(C)C)n1 | > 20 µM (inactive)
COc1ccccc1CNc1ccnc(-c2ccccc2C(F)(F)F)n1 | > 20 µM (inactive)
O=C(c1cnccn1)N1CCC2(CC1)CN(c1ccccn1)C2 | > 20 µM (inactive)
CC(=O)NCCNc1ncncc1-c1ccccc1CN(C)C | > 20 µM (inactive)
O=C(c1cccc(F)c1)N1CCC2(CC1)CN(c1ccc(-c3ccccc3)cc1)C2 | > 20 µM (inactive)
COc1ccccc1-c1nccc(-n2ccnc2)n1 | > 20 µM (inactive)
CN(Cc1ccco1)c1ncncc1-c1cccc(NS(C)(=O)=O)c1 | > 20 µM (inactive)
CNc1ncncc1-c1ccc(C(=O)N(C)C)cc1 | > 20 µM (inactive)
COc1ccccc1-c1nccc(NCc2cccs2)n1 | > 20 µM (inactive)
O=C(Nc1ccccc1)N1CC[C@@]2(CCCN(C(=O)c3ccncc3)C2)C1 | > 20 µM (inactive)
COc1ncc2nc(-c3ccc(F)cc3)c(=O)n(C)c2n1 | > 20 µM (inactive)
COc1ccc(Oc2ncc3nc(-c4ccc(OC)cc4)c(=O)n(C4CC4)c3n2)cc1 | > 20 µM (inactive)
O=C(Nc1cccc(F)c1)N1CC[C@@]2(CCCN(C(=O)c3ccco3)C2)C1 | > 20 µM (inactive)
Cc1cnc(CNc2ncnc3ccc(-c4ccccc4C#N)cc23)cn1 | > 20 µM (inactive)
O=C(c1ccncc1)N1CCC2(CC1)CCN(c1ccccn1)CC2 | > 20 µM (inactive)

Structure (SMILES) | Potency
O=C(Nc1cccc(F)c1)N1CCCC2(CCN(C(=O)c3cnccn3)CC2)C1 | > 20 µM (inactive)
c1csc(CNc2cc(-c3ccoc3)ncn2)c1 | > 20 µM (inactive)
COCCNc1ncnc2ccc(-c3cccc(NS(C)(=O)=O)c3)cc12 | > 20 µM (inactive)
COc1ccc2[nH]cc(CCNc3nc(-c4ccc(N(C)C)cc4)nc4ccccc34)c2c1 | > 20 µM (inactive)
N#Cc1cccc(-c2nc(NCc3cccs3)c3ccccc3n2)c1 | > 20 µM (inactive)
CCNc1ncc2nc(C)c(=O)n(C[C@H]3CCCO3)c2n1 | > 20 µM (inactive)
CC(=O)NCCNc1cc(-c2ccccc2CN(C)C)ncn1 | > 20 µM (inactive)
CS(=O)(=O)N1CCC[C@@]2(CCN(c3ccccn3)C2)C1 | > 20 µM (inactive)
Cc1nc2cnc(OCc3ccccc3)nc2n(Cc2ccc(F)cc2)c1=O | > 20 µM (inactive)
N#Cc1cccc(-c2nc(NCc3cccnc3)c3ccccc3n2)c1 | > 20 µM (inactive)
Cn1cccc1C(=O)N1CCC2(CC1)CCN(c1cccc(-c3ccccc3)c1)CC2 | > 20 µM (inactive)
COc1cccc(-c2nccc(NC3CCNCC3)n2)c1 | > 20 µM (inactive)
CC(=O)N1CCC2(CC1)CN(Cc1cc(C(F)(F)F)cc(C(F)(F)F)c1)C2 | > 20 µM (inactive)
COc1ccc(-c2nc3cnc(Oc4ccccc4)nc3n(C3CC3)c2=O)cc1 | > 20 µM (inactive)
COc1ccc(C(=O)N2CCC3(CCCN(c4cccc(-c5ccccc5)c4)C3)CC2)cc1 | > 20 µM (inactive)
Cc1cccc(CNc2nc(-c3ccccc3CN(C)C)nc3ccccc23)c1 | > 20 µM (inactive)
N#Cc1ccc(CN2CCCC3(CCNCC3)C2)cc1 | > 20 µM (inactive)
N#Cc1ccc(CN2CCC3(CC2)CCN(S(=O)(=O)c2ccccc2)CC3)cc1 | > 20 µM (inactive)
O=C(c1cccc(F)c1)N1CCC2(CC1)CN(c1ccccc1)C2 | > 20 µM (inactive)
Cc1noc(C)c1-c1cc(Nc2ccccc2)ncn1 | > 20 µM (inactive)
